The structures appear in SMILES notation. About 3,300 (8.5%) of roughly 39,000 compounds were called active. The entries come from a sample that favours actives as a whole.

This assay relates to HepG2. Briefly: cytotoxicity call (relative viability < 0.9). Particulars: 10 µM.
Regarding `CCS(=O)(=O)N1C[C@]2(CN(C2)C(=O)c2ccc3c(c2)OCO3)c2c(n(c3cc(ccc23)OC)C)[C@H]1CO`, the cytotoxicity call is “inactive”.

For `C[C@@H]1CN([C@@H](C)CO)C(=O)c2cc(NC(=O)Cc3ccccc3)ccc2O[C@@H]1CN(C)S(C)(=O)=O`, the cytotoxicity call was “inactive”.

For the compound `CO[C@@H]1CN(C)C(=O)c2cc(NS(=O)(=O)CC(F)(F)F)ccc2OC[C@@H](C)N(Cc2ccccn2)C[C@H]1C`, the cytotoxicity call was “inactive”.

Regarding `CC(C)CC#Cc1ccc2c(c1)O[C@@H](CN(C)C(=O)C1CCOCC1)[C@@H](C)CN([C@H](C)CO)S2(=O)=O`, the cytotoxicity call was “inactive”.

For the compound `COc1ccc(-c2c(O)c3c(OC)c4c(cc3oc2=O)OC(C)(C)C=C4)cc1`, the cytotoxicity call is “inactive”.

Consider `C[C@H](CO)N1C[C@H](C)[C@H](CN(C)S(=O)(=O)c2ccc(F)cc2)Oc2ccc(NS(=O)(=O)c3ccccc3)cc2C1=O`, for which the cytotoxicity call was “inactive”.

Consider `CSc1nc2nc(N)nc(N)c2s1`, for which the cytotoxicity call is “inactive”.

For the compound `COc1ccc([Si](C)(C)[C@H]2[C@H](CCO)O[C@@]3(C(=O)N(Cc4ccc(N5C(=O)c6cccc7cccc5c67)cc4)c4ccccc43)[C@@H]2C)cc1`, the cytotoxicity call is “active”.

For the compound `COc1ccc([C@@H]([C@H](Cc2ccccc2)OC(C)=O)N2C[C@@H]3C(=NO[C@H]3[C@@H](OC(C)=O)c3ccccc3)[C@@H]2Cc2ccccc2)cc1`, the cytotoxicity call is “inactive”.

As for `C[C@@H]1CN([C@H](C)CO)C(=O)Cc2cc(NC(=O)Nc3cccc4ccccc34)ccc2O[C@@H]1CN(C)S(=O)(=O)c1ccc(Cl)cc1`, the cytotoxicity call is “inactive”.

With `C[C@@H]1CN([C@H](C)CO)C(=O)c2cc(NC(=O)Nc3ccc(C(F)(F)F)cc3)ccc2O[C@H]1CN(C)Cc1ccc(C(F)(F)F)cc1`, the cytotoxicity call was “active”.

On to `C[C@@H]1CN([C@H](C)CO)C(=O)c2cccc(NC(=O)Nc3ccc4c(c3)OCO4)c2O[C@H]1CN(C)Cc1ccc(Cl)c(Cl)c1`, for which the cytotoxicity call is “inactive”.

For the compound `C[C@@H]1CN([C@H](C)CO)C(=O)c2cccc(NS(C)(=O)=O)c2O[C@@H]1CN(C)S(=O)(=O)c1cccs1`, the cytotoxicity call is “inactive”.

`C=CCNc1ncnc2c1cnn2C`: the cytotoxicity call is “inactive”.

As for `Cc1ccc(S(=O)(=O)N(C)C[C@@H]2OCCCC[C@@H](C)Oc3ccc(NC(=O)Nc4c(C)noc4C)cc3C(=O)N([C@@H](C)CO)C[C@@H]2C)cc1`, the cytotoxicity call is “inactive”.

Regarding `C=CCC[C@H](Cc1ccc(F)cc1)C(=O)OC[C@@H](Cc1c[nH]c2ccccc12)NC(=O)[C@@H](CC=C)CC(=O)N(CCO)Cc1ccccc1`, the cytotoxicity call was “active”.

As to `CCS(=O)(=O)Nc1ccc2c(c1)C(=O)N(C)[C@H]1CC[C@H](CC(=O)N[C@@H]3CCN(Cc4ccccc4)C3)O[C@H]1CO2`, the cytotoxicity call was “inactive”.

Take `COc1ccc(S(=O)(=O)N(C)C[C@H]2Oc3c(cccc3N(C)C)C(=O)N([C@H](C)CO)C[C@@H]2C)cc1`: the cytotoxicity call was “inactive”.

Turning to `C[C@H](CO)N1C[C@H](C)[C@@H](CN(C)CC2CC2)OCCCC[C@H](C)Oc2ccc(NC(=O)Nc3ccc(F)cc3)cc2C1=O`, the cytotoxicity call was “inactive”.

Consider `C[C@@H]1CN([C@H](C)CO)C(=O)c2cc(NC(=O)Nc3ccc(C(F)(F)F)cc3)ccc2O[C@@H]1CN(C)Cc1ccc(C(F)(F)F)cc1`, for which the cytotoxicity call was “active”.

On to `C[C@@H]1CCCCO[C@@H](CN(C)Cc2ccc(C(=O)Nc3ccccc3N)cc2)[C@@H](C)CN([C@H](C)CO)C(=O)c2cc(NS(=O)(=O)c3cccs3)ccc2O1`, for which the cytotoxicity call was “active”.

Take `C[C@@H]1CN([C@H](C)CO)C(=O)c2cccc(NC(=O)Nc3ccc(C(F)(F)F)cc3)c2O[C@@H]1CN(C)C(=O)Nc1cccc2ccccc12`: the cytotoxicity call is “inactive”.

As for `Cc1c(C)n2c3c(=O)n(C)c(=O)n(C)c3nc2n1CCN1CCOCC1`, the cytotoxicity call is “inactive”.

With `C[C@@H]1CN([C@H](C)CO)C(=O)c2cccc(NC(=O)C3CCCCC3)c2O[C@H]1CN(C)C(=O)Nc1ccc(C(F)(F)F)cc1`, the cytotoxicity call is “inactive”.

With `C[C@@H]1CN([C@H](C)CO)C(=O)c2cc(NS(C)(=O)=O)ccc2O[C@@H](C)CCCCO[C@H]1CN(C)CC1CC1`, the cytotoxicity call was “inactive”.

For `C[C@@H]1CN([C@H](C)CO)C(=O)Cc2cc(NC(=O)Cn3cnnn3)ccc2O[C@H]1CN(C)Cc1ccc(Cl)c(Cl)c1`, the cytotoxicity call is “inactive”.

`COc1ccc(NC(=O)N(C)C[C@@H]2OCCCC[C@H](C)Oc3ccc(NC(=O)c4ccncc4)cc3C(=O)N([C@@H](C)CO)C[C@H]2C)cc1`: the cytotoxicity call is “inactive”.

With `C[C@@H]1CCCCO[C@@H](CN(C)Cc2ccc3c(c2)OCO3)[C@H](C)CN([C@@H](C)CO)C(=O)c2cc(NS(=O)(=O)c3ccccc3)ccc2O1`, the cytotoxicity call was “inactive”.

Regarding `COc1cccc(NC(=O)N(C)C[C@@H]2Oc3cc(C#CC4(O)CCCC4)ccc3S(=O)(=O)N([C@@H](C)CO)C[C@H]2C)c1`, the cytotoxicity call is “inactive”.

`O=C(O)c1cc(O)c2c(O)c3c(O[C@H]4O[C@H](CO)[C@@H](O)[C@H](O)[C@H]4O)cccc3c(-c3c4cc(C(=O)O)cc(O)c4c(O)c4c(O[C@H]5O[C@H](CO)[C@@H](O)[C@H](O)[C@H]5O)cccc34)c2c1`: the cytotoxicity call was “active”.

Take `Cc1ccc(S(=O)(=O)Nc2ccc3c(c2)C(=O)N([C@H](C)CO)C[C@H](C)[C@@H](CN(C)Cc2ccc(C(F)(F)F)cc2)O3)cc1`: the cytotoxicity call is “inactive”.

On to `C[C@@H]1CCCCO[C@@H](CN(C)Cc2ccncc2)[C@@H](C)CN([C@H](C)CO)C(=O)c2cc(NC(=O)Nc3ccc(C(F)(F)F)cc3)ccc2O1`, for which the cytotoxicity call is “active”.

As for `C[C@@H]1CCCCO[C@@H](CN(C)S(=O)(=O)c2cn(C)cn2)[C@H](C)CN([C@H](C)CO)C(=O)c2cc(NC(=O)Nc3cccc4ccccc34)ccc2O1`, the cytotoxicity call is “inactive”.

Consider `C[C@@H]1CN([C@H](C)CO)C(=O)c2cc(NC(=O)Nc3ccc(F)cc3)ccc2O[C@@H]1CN(C)Cc1ccc(C(F)(F)F)cc1`, for which the cytotoxicity call is “inactive”.

Take `Cc1ccc(S(=O)(=O)N(C)C[C@@H]2Oc3c(NC(=O)Nc4ccc(C(F)(F)F)cc4)cccc3C(=O)N([C@@H](C)CO)C[C@H]2C)cc1`: the cytotoxicity call was “inactive”.

Take `COC1C(=O)C2(C)C(OC)CC3OCC3(OC(C)=O)C2C(OC(=O)c2ccccc2)C2(O)CC(OC(=O)C(O)C(NC(=O)OC(C)(C)C)c3ccccc3)C(C)=C1C2(C)C` (stereo not drawn): the cytotoxicity call was “active”.

On to `C[C@@H]1CN([C@@H](C)CO)C(=O)c2cc(NC(=O)Nc3ccccc3)ccc2O[C@@H](C)CCCCO[C@@H]1CN(C)S(=O)(=O)c1cccs1`, for which the cytotoxicity call was “inactive”.

As for `NC(=O)c1cn([C@@H]2O[C@H](CO)[C@@H](O)[C@H]2O)c2ncnc(N)c2c1=O`, the cytotoxicity call is “inactive”.

These data come from the antibiotic and cytotoxicity screens of Wong et al. (2023).
